RXFP1 agonist: RXFP1 (human) receptor agonism. 0.3% of 370,000 active. Potency, µM (series often up to 57.5 µM), without a hit: at the highest dose activation, most hits filed as activators. HEK293T-RXFP1 cAMP TR-FRET, 30 min; response scale: percent of porcine relaxin response, buffer zero; active = well fitted activation curve with a large enough effect; inconclusive = small, poorly fitted or top-dose-only effect; note: potency is the fitted concentration of half-maximal effect; % is set by controls: 0 for no effect and ±100 for the full control effect; nearly all actives have a fitted effect of over 60% in size
Target sequence (Q9HBX9 whole entry, looked up): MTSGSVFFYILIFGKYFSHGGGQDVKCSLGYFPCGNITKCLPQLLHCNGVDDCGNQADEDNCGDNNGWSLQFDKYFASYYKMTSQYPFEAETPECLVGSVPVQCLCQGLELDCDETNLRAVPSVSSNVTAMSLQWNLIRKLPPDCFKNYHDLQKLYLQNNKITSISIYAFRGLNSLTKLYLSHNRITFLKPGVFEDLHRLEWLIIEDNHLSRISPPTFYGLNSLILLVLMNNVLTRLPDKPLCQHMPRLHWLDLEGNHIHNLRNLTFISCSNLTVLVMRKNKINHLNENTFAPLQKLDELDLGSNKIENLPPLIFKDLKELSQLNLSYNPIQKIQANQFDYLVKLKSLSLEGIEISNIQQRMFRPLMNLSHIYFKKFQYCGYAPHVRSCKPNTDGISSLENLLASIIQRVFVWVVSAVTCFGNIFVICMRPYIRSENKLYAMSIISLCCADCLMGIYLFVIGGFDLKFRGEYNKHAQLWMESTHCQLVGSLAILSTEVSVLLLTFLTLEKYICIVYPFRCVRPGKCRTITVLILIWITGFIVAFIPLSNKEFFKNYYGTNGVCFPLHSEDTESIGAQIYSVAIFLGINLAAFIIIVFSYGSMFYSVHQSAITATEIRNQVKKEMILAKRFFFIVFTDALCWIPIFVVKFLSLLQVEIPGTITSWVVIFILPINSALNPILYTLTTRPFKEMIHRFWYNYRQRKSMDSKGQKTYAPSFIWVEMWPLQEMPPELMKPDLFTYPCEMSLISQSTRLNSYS
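Agonist response is measured as cAMP accumulation in an RXFP1-transfected HEK293T line under PDE4 inhibition. Values are scaled between buffer-only and 29 nM porcine relaxin, and EC50s come from standard Hill equation fits.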
gsp antagonist: antagonists of gsp mutant (McCune-Albright syndrome) | gsp-mutant cells, cAMP HTRF, 30 min | Potency, µM (doses to about 76.9 µM), inactives show at the top dose activity change, negative = inhibition, actives largely listed as inhibitors | 0.4% of 340,000 active | AID 624288; calls by dose curve; cell line not stated here;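 note: intracellular cAMP measured with PDE inhibitor Ro 20-1724 present during compound exposure; potency is the fitted concentration of half-maximal effect; % is set by controls: 0 for no effect and ±100 for the full control effect; nearly all actives have a fitted effect of over 65% in size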
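G418-selected cells were plated in DMEM/10% FBS for 16-24 h at 37C, then treated with compounds plus the PDE inhibitor […] (300 uM solution added) for 30 min at 37C. Intracellular cAMP was measured by HTRF after 30 min lysis at room temperature.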
Giardia kill: kills Giardia lamblia; Giardia lamblia trophozoite viability; activity change, % at 7.66 µM, hits read low; 0.15% of 340,000 active; AID 540267; in the data active = activity change below about -80%; inconclusive = between about -30% and that limit;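 note: parasites exposed to compound for two days anaerobically before the ATP read; % is set by controls: 0 for no effect and ±100 for the full control effect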
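Killing of trophozoites was scored by loss of ATP luminescence after a 48 hrs anaerobic exposure to compounds at 37 deg C, using 100 cells per well.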
RXFP1 antagonist: RXFP1 (human) relaxin receptor antagonism; AID 1259400; activity change, negative = inhibition, % at 57.5 µM; HEK293-RXFP1, relaxin-stimulated cAMP HTRF, 30 min; stronger effect = lower value; 0.59% of 350,000 active; Q9HBX9;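 active = activity change of -60% or lower, but not beyond a set lower limit; inconclusive = change between -60% and -40%, or beyond the set limit; inactive = change above -40%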; note: % is set by controls: 0 for no effect and ±100 for the full control effect
gsp ag: agonists of gsp mutant (McCune-Albright syndrome); Potency, µM (highest dose often 76.9 µM), without a hit: at the top dose activation (cAMP increase), usual class: activators; 0.13% of 340,000 active; gsp mutant cells, cAMP HTRF, 30 min; active = well fitted activation curve with a large enough effect; inconclusive = small, poorly fitted or top-dose-only effect, or another doubt; inactive = no such curve, though single readings can be large or run the other way; cell line not stated here;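 note: phosphodiesterase inhibitor Ro 20-1724 added with compounds to block cAMP breakdown; potency is the fitted concentration of half-maximal effect; nearly all actives have a fitted effect of over 60% in size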
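Cells stably selected in G418 were plated at 2000/well, grown 16-24 hr, then given compounds in DMSO with the PDE inhibitor […] (300 uM solution added) for 30 min at 37C; cAMP was read by HTRF.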
Coupling enz: inhibits coupling enzyme system, counter-screen for aldolase hits; activity change, negative = inhibition, % at 58.2 µM, hits read low; AID 2472; coupling enzyme system counterscreen, AmpLite Red fluorescence; 0.67% of 290,000 active; in the data active = activity change below about -30%; note: % is set by controls: 0 for no effect and ±100 for the full control effect
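Compounds tested against the coupling enzymes alone at 57.5 uM final; readout was AmpLite Red fluorescence (525/598 nm) after 20 min at RT.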
The depositor's hits bear a star; ? = inconclusive; nt = no result given; ! = a repeat was not active; [ ] = dose if it differs, or a comment. The list is not random: actives were taken first. Their share in the collection is about 1.6%.

SMILES	RXFP1 agonist	gsp antagonist	Giardia kill	RXFP1 antagonist	gsp ag	Coupling enz
O=C(Nc1cccc2ccccc12)c1ccc([N+](=O)[O-])s1	1%	1%	-89*	5	-26%	0
CC(NC(CCc1ccccc1)C(=O)O)C(=O)N1C(=O)N(C)CC1C(=O)O (stereo not given)	nt	nt	nt	7	nt	nt
COc1ccc(Br)cc1/C=N/NC(=O)CNC(=O)C1COc2ccccc2O1 (stereo not given)	0%	?	18	-11	8%	-41*
CCc1ccc(Cc2cnc(NC(=O)C3=NCCN3)s2)cc1	-3%	-5%	7	-116*	9%[15.4 µM]	1
CCCn1c(SCc2nc(-c3cc(OC)ccc3OC)no2)nnc1-c1ccc(Cl)cc1	1%	nt	nt	-7	nt	nt
O=C(CN1C(=O)/C(=C/c2ccccc2)SC1=S)NC1CCS(=O)(=O)C1 (stereo not given)	-2%	5%	-9	-61*	-1%	nt
O=C(Cc1ccc(F)cc1)Nc1nc(-c2ccc(F)c(F)c2)cs1	0%	?	6	-88*	-1%	-2
COC(=O)c1c(NC(=S)Nc2ccccc2Cl)sc(C)c1C	8%	-1%	-10	-107*	?	0
Cn1c(N)c(C(=O)COC(=O)c2cccc(S(=O)(=O)NCc3ccccc3)c2)c(=O)n(C)c1=O	nt	3%	-19	6	0%	nt
C/C(CCN1CCCc2nc(C)c(C)cc21)=N\O[C@@H](C)c1cc(-c2c(C)cc(C)cc2C)no1	nt	nt	nt	nt	nt	1
COc1cc(-c2cc3nc4ccccc4n3c(N)c2C#N)cc(OC)c1OC	0%	13%	-11	39	28µM*	-3
COc1cc2oc(=O)c(CC(=O)N3CCCCC3)c(C)c2cc1OC	11%	nt	nt	14	nt	nt
Cc1cccc(NC(=O)CN2C(=O)S/C(=C\c3ccc(O)c([N+](=O)[O-])c3)C2=O)c1	0%	?	?	4	4%	6
Cc1cc(=O)[nH]c(SCC(=O)Nc2cccc(S(=O)(=O)N3CCOCC3)c2)n1	22%	14%	5	7	16µM*	nt
O=C(COC(=O)c1c2ccccc2cc2ccccc12)Nc1ncc(C(F)(F)F)cc1Cl	3%	-1%	28	-2	25µM*	4
CC#CCN1c2ccccc2[C@]23C[C@@H](C(=O)OC)N(C(=O)COCc4ccccc4)C2=NC(C(=O)OC)=C(C(=O)OC)[C@H]13	nt	nt	nt	nt	nt	2
CCCNC(=O)N1CCN(S(=O)(=O)c2ccc3c(ccn3C)c2)CC1	0%	nt	nt	nt	nt	nt
CCOC(=O)/C=c1\s/c(=C\c2ccc(-c3ccccc3)cc2)c(=O)n1CC(=O)NCc1ccc2c(c1)OCO2	1%	7%	9	-5	-20%	-13
CC(C)OCCCN(C)C1CCN(S(=O)(=O)c2ccc(-c3ccc(=O)[nH]n3)s2)CC1	1%	2%	19	30	?	-5
Cc1cc(N2CCCC2=O)cc(C)c1S(=O)(=O)NCCOc1ccc(C(C)(C)C)cc1	0%	25µM*	-6	-3	-14%	1
Cc1ccnc(NC(=O)c2sc3ccccc3c2Cl)c1	24%	8%	-80*	18	24%	5
CN1N=C(C(C)(C)C)CC1=O	0%	10%	2	9	16%[15.4 µM]	-32*
COc1cccc(NC(=O)Cn2cnc3c(nc4n3CCCCC4)c2=O)c1	19%	nt	nt	-4	nt	nt
Cn1cc(/C=C2\SC(=O)N(c3ccccc3)C2=O)c2ccccc21	2%	45µM*	-8	9	-6%[15.4 µM]	3
O=C(O)c1ccc(COc2ccccc2C=C2C(=O)c3ccccc3C2=O)cc1	-1%	-21%	12	-60*	1%[15.4 µM]	7
SMILES	RXFP1 agonist	gsp antagonist	Giardia kill	RXFP1 antagonist	gsp ag	Coupling enz
CCOC(=O)C1=C(c2ccccc2)OC(N)=C(C#N)C1c1cccnc1 (stereo not given)	0%	-22%	3	2	14%[15.4 µM]	-2
CN(Cc1cccc2cnccc12)C(=O)c1cc(COc2ccc(F)cc2F)on1	4%	-30%	15	-14	-11%	4
CCC(C)NCCOCCOc1ccc(Cl)c2ccccc12 (stereo not given)	0%	-5%	14	-78*	16%	-7
Cc1ccc(Cl)cc1-n1ncc2c(N3CCN(Cc4ccccc4)CC3)ncnc21	3%	nt	nt	-81*	nt	nt
COc1ccc(OC)c2c1C(=O)C(Cl)=C(Cl)C2=O	-3%	35µM*	-15	nt	-69%	-45*
O=C(Cn1cnc2c(oc3ccccc32)c1=O)N1CCCC1	-1%	22%	-15	-20	-6%[15.4 µM]	2
CC(=O)Nc1ccc(NC2=C/C(=N/S(=O)(=O)c3cccs3)c3ccccc3C2=O)cc1	-8%	?	-13	0	-21%	-35*
CC[C@H](C)NC(=O)c1ccc(Cn2c(=S)[nH]c3c([nH]c4ccc(OC)cc43)c2=O)cc1	3%	-10%	10	-64*	0%	0
COc1ccc(/C=N/NC(=O)c2cccnc2)cc1COc1ccc(NC(C)=O)cc1	3%	-6%	-8	?	?	0
CO[C@@H]1COC(=O)CCC[C@@H](C)[C@H](OC)COC(=O)CCC[C@H]1C	nt	nt	nt	nt	nt	1
Cc1ccc(CN=c2c([N+](=O)[O-])nn(-c3ccc4c(c3)OCCO4)n2O)cc1	-6%	-13%	-87*	1	18%	-6
CCc1ccccc1NS(=O)(=O)c1ccc(OC)c2ncccc12	1%	28µM*	2	?	0%	0
COc1ccc(C)cc1NC(=O)c1ccccc1NS(=O)(=O)c1ccc(Cl)s1	3%	35µM*	-13	-2	8%	11
CCSc1ccccc1C(=O)Nc1ccc([N+](=O)[O-])cc1OC	0%	40µM*	29	6	-7%	-1
Cc1[nH]c2c(ccc3cccnc32)c1C	-7%	-3%	0	-8	8%[15.4 µM]	-14
COc1ccc(N(C)C(=S)Oc2ccc(C(=O)Nc3ccccc3)cc2)cc1	3%	nt	nt	nt	nt	-1
COCCNC(=O)CN1C(=O)/C(=C/c2ccccc2)Oc2ccc(C(C)(C)C)cc21	5%	28µM*	-5	-16	13%	0
O=S(=O)(Nc1cccc2ncccc12)c1cccs1	1%	8%	-11	-16	1%	-38*
Cc1cccc([C@@H]2[C@@H]3C(=O)N(Cc4ccccc4)C(=O)[C@@H]3[C@]3(C)C(=O)N(c4cccc(F)c4)C(=O)N23)c1	0%	28µM*	-29	nt	nt	nt
O=C1c2ccccc2C(=O)N1CCCCc1cn(C[C@H]2CC[C@@H]([C@@H]3CC[C@H](Cn4cc(CCCCN5C(=O)c6ccccc6C5=O)nn4)O3)O2)nn1	nt	32µM*	-11	nt	nt	nt
Cc1ccc(/C(=N/Nc2nc3ccccc3s2)C2=C(O)c3ccccc3C2=O)cc1	1%	-15%	24	-10	-3%[15.4 µM]	-9
C=CCN(C(=O)CN1CCCCC1)c1nc(-c2ccccc2)cs1	0%	-3%	16	1	11%[15.4 µM]	0

Source: PubChem (National Center for Advancing Translational Sciences (NCATS))
